BJeLR viability: kills HRASV12-expressing BJeLR cells; BJeLR (HRASV12) viability, CellTiter-Glo ATP luminescence, 48 h; inhibition, % (test concentration not listed); 300,000 compounds, 0.17% hits; AID 1554; in the data active means inhibition above about 50%
3CLpro inhibitor: SARS-CoV 3CLpro protease inhibition; inhibition, % at 6 µM; 290,000 compounds, 0.14% hits; AID 1706; P0C6X7; recombinant SARS-CoV 3CLpro, quenched FRET peptide cleavage; in the data active means inhibition above about 12%
PriA SSB inh: K. pneumoniae PriA-SSBct interaction inhibition; AlphaScreen SSBct-PriA binding, biotinylated peptide; inhibition, % at 33 µM; 430,000 compounds, 0.6% hits; AID 1272365; in the data active means inhibition mostly above about 37%, no sharp cut-off; inactive means mostly below about 20%
Hits are given with their value. Rows were chosen to be rich in hits. Some 0.78% of all compounds tested hit in one or more screens of this group.

What do the screens show for `CCOC(=O)N=Nc1c(O)n(CC(=O)OC)c2ccccc12`?
BJeLR viability: inactive; 3CLpro inhibitor: inactive; PriA SSB inh: inactive

What do the screens show for `O=C(Nc1cnn(CC2CCOCC2)c1)c1ccccc1Br`?
PriA SSB inh: inactive

How did N#CCc1ccc(NC(=O)/C=C/c2ccc([N+](=O)[O-])o2)cc1 do in these assays?
BJeLR viability: 100.7; 3CLpro inhibitor: inactive; PriA SSB inh: inactive

How did CS(=O)(=O)N1CCCc2cc(NC(=O)Oc3ccccc3)ccc21 do in these assays?
PriA SSB inh: inactive

What do the screens show for `Cc1ccc(N=Cc2c(C)[nH]n(-c3nc4ccccc4[nH]3)c2=O)cc1`?
BJeLR viability: 103.3; 3CLpro inhibitor: inactive; PriA SSB inh: inactive

How did O=C(CSc1ccc(-c2ccccc2)nn1)N1CCCc2ccccc21 do in these assays?
BJeLR viability: inactive; 3CLpro inhibitor: inactive; PriA SSB inh: inactive

What do the screens show for `Cc1ccc(NC(=O)CSc2nc3c(-c4ccccc4)c[nH]c3c(=O)n2C)c(Cl)c1`?
PriA SSB inh: inactive

Results for CCOC(=O)C1=C(C)NC2=C(C(=O)c3ccccc32)C1c1cccc2ccccc12 (stereo unspecified) ?
BJeLR viability: inactive; 3CLpro inhibitor: inactive; PriA SSB inh: inactive

How did Cc1ccc(N2CC(NC(=O)NCCCn3ccnc3)CC2=O)cc1C (stereo unspecified) do in these assays?
PriA SSB inh: 51.0

What do the screens show for `CCn1nnc2c(Nc3ccc(Br)c(C)c3)ncnc21`?
PriA SSB inh: inactive

How did Cc1ccc(NC(=O)C(=O)N2CCC(Cc3ccccc3)CC2)c([N+](=O)[O-])c1 do in these assays?
PriA SSB inh: 39.0

What do the screens show for `CC1CCCN(C(=O)c2ccc3c(c2NCCO)C(=O)c2ccccc2C3=O)C1` (stereo unspecified)?
BJeLR viability: inactive; 3CLpro inhibitor: inactive; PriA SSB inh: 64.1

How did COC(=O)CC/C(C)=N\Nc1ccc([N+](=O)[O-])cc1[N+](=O)[O-] do in these assays?
BJeLR viability: inactive; 3CLpro inhibitor: inactive

What do the screens show for `CCC(C)n1c(=O)c2sccc2n2c(CCCC(=O)N3CCC(C(N)=O)CC3)nnc12` (stereo unspecified)?
BJeLR viability: inactive; 3CLpro inhibitor: inactive; PriA SSB inh: 43

What do the screens show for `COc1ccc(C(C(=O)NC2CCCC2)N(C(=O)c2ccoc2C)c2ccc(C)cc2)cc1` (stereo unspecified)?
BJeLR viability: inactive; 3CLpro inhibitor: inactive; PriA SSB inh: inactive

Results for Ic1cccc2cccnc12 ?
PriA SSB inh: inactive

Results for CCOc1ccc(C(C(=O)Nc2ccc(F)cc2)N(C(=O)Cn2nnc3ccccc32)C2CC2)cc1 (stereo unspecified) ?
BJeLR viability: inactive; 3CLpro inhibitor: inactive; PriA SSB inh: inactive

Results for Cn1cccc1-c1nc2ccc(NC(=O)c3ccccc3)cc2[nH]1 ?
BJeLR viability: inactive; 3CLpro inhibitor: inactive; PriA SSB inh: inactive

Results for Oc1c(CN2CCCCC2)ccc2cccnc12 ?
PriA SSB inh: inactive

Results for O=C(NC(=S)N1CCCc2ccccc21)c1ccc(Cl)cc1 ?
3CLpro inhibitor: inactive; PriA SSB inh: inactive

How did O=S(=O)(c1ccccc1)c1nc(-c2ccccc2)oc1N1CCCC1 do in these assays?
BJeLR viability: inactive; 3CLpro inhibitor: inactive; PriA SSB inh: inactive

What do the screens show for `O=C(c1cccc(Oc2ccccn2)c1)N1CCN(C(=O)c2ccco2)CC1`?
PriA SSB inh: inactive

Results for COc1cccc(NC(=O)CSc2cccc3cccnc23)c1 ?
PriA SSB inh: inactive

What do the screens show for `COc1ccc(NC(=S)Nc2ccc3nccnc3c2)cc1`?
BJeLR viability: inactive; 3CLpro inhibitor: inactive; PriA SSB inh: 77

How did COc1ccc(NC(=O)C(c2cc3c(cc2[N+](=O)[O-])OCO3)N(C)Cc2ccccc2)cc1 (stereo unspecified) do in these assays?
BJeLR viability: inactive; 3CLpro inhibitor: inactive; PriA SSB inh: 47

What do the screens show for `C[C@H](NCc1nc2c([nH]1)c(=O)n(C)c(=O)n2C)c1ccccc1`?
PriA SSB inh: inactive

What do the screens show for `COc1ccc(Cl)cc1NC(=O)C1CCCN1` (stereo unspecified)?
PriA SSB inh: inactive

How did COc1cc(NC(=O)c2ccc(NS(=O)(=O)c3c(C)noc3C)cc2)cc(OC)c1 do in these assays?
BJeLR viability: inactive; 3CLpro inhibitor: inactive; PriA SSB inh: inactive

What do the screens show for `O=C(Nc1ccccc1[N+](=O)[O-])C(=O)N1CCN(c2ccccc2F)CC1`?
PriA SSB inh: 36

Results for Cc1nc(N2CCC(NC(=O)Cc3c(F)cccc3Cl)CC2)cc(C(F)(F)F)n1 ?
PriA SSB inh: inactive

What do the screens show for `COc1ccccc1Nc1ccc(N)cc1`?
BJeLR viability: inactive; 3CLpro inhibitor: inactive; PriA SSB inh: inactive

What do the screens show for `CCOc1cc(Cl)c(S(=O)(=O)n2ccnc2C(C)C)cc1Cl`?
PriA SSB inh: inactive

Results for COc1ccc(NC(=O)C(=O)NCC2CCCN2S(=O)(=O)c2ccc(C)cc2)cc1 (stereo unspecified) ?
BJeLR viability: 51; PriA SSB inh: inactive
